Structures can show the parent of a compound that is named as a salt. A number with no mark means an inactive call.
Tests used:
Details in all cases: 20 µM
[1] = test system: Salmonella enterica typhimurium; experiment: growth AUC normalised to DMSO control (fraction of control); higher = less growth inhibition, active = hit call of the paper
Summary of the method: (§1)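 Hemin and NAD were added to the medium for Haemophilus parainfluenzae. All pathogens, after two anaerobic passages, were inoculated at a starting OD578 of 0.01 into pre-reduced mGAM plates with 20 μM compound and 1% DMSO under breathable seals, and OD578 was read hourly for 24 h in three biological replicates. AUC of each growth curve was obtained with the trapezoidal rule up to the exponential-to-stationary transition and normalised to DMSO controls from the same plate.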

[2] = test system: Shigella flexneri; experiment: as above
Summary of the method: as §1

[3] = test system: Vibrio cholerae; experiment: as above
Summary of the method: as §1

[4] = test system: Yersinia pseudotuberculosis; experiment: as above
Summary of the method: as §1

[5] = test system: P. vulgatus RND KO; experiment: growth AUC normalised to DMSO control (median) (fraction of control); higher = less growth inhibition, active = hit call of the paper
Summary of the method: (§2)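 Area under the growth curve, calculated by the trapezoidal rule up to entry into stationary phase, was normalised to vehicle wells on the same plate. Strains had been passaged twice overnight without oxygen and then grown in mGAM in 96-well plates from OD578 0.01, each with an approved-drug library compound at 20 μM in 1% DMSO. OD578 was read hourly over 24 h in an anaerobic incubator, and the median of three biological replicates is given.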

[6] = test system: P. vulgatus WT; experiment: as above
Summary of the method: as §2

[7] = test system: S. enterica typhimurium WT; experiment: as above
Summary of the method: as §2

[8] = test system: S. enterica typhimurium tolC KO; experiment: as above
Summary of the method: as §2
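Wherever growth AUC normalised to DMSO control (median) is given: active when median AUC fell below 0.1.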

| SMILES | growth AUC normalised to DMSO control [1] | growth AUC normalised to DMSO control [2] | growth AUC normalised to DMSO control [3] | growth AUC normalised to DMSO control [4] | growth AUC normalised to DMSO control [5] | growth AUC normalised to DMSO control [6] | growth AUC normalised to DMSO control [7] | growth AUC normalised to DMSO control [8] |
| --- | --- | --- | --- | --- | --- | --- | --- | --- |
| CC(C)NCC(O)COc1ccc(CCOCC2CC2)cc1 (stereo not given) [Betaxolol hydrochloride] | 0.998 | 0.988 | 1 | 1 | 1.01 | 1.01 | 1.01 | 1 |
| O=c1oc2ccccc2c(O)c1Cc1c(O)c2ccccc2oc1=O [Dicumarol] | 0.986 | 1 | 0.891 | 1 | 0.877 | 0.945 | 1 | 0.891 |
| O=C1CCc2ccc(OCCCCN3CCN(c4cccc(Cl)c4Cl)CC3)cc2N1 [Aripiprazole] | 1.02 | 1.03 | 1.02 | 1.01 | 0.889 | 0.891 | 1.01 | 0.92 |
| NC(=O)N1c2ccccc2C=Cc2ccccc21 [Carbamazepine] | 0.997 | 0.996 | 0.999 | 1 | 1 | 1.04 | 0.998 | 0.999 |
| CCCCN(CCCC)CCCOC(=O)c1ccc(N)cc1 [Butacaine] | 0.988 | 1.01 | 0.981 | 1 | 1.05 | 1.04 | 1.01 | 1 |
| CC(=O)N[C@@H](CS)C(=O)O [Acetylcysteine] | 1.03 | 1.06 | 1.05 | 1.04 | 1.07 | 1.06 | 1.01 | 0.991 |
| COc1ccc(C(Cl)=C(c2ccc(OC)cc2)c2ccc(OC)cc2)cc1 [Chlorotrianisene] | 0.994 | 0.944 | 0.983 | 1.01 | 0.96 | 0.928 | 0.978 | 0.993 |
| CCC[C@@H]1C[C@@H](C(=O)N[C@@H]([C@H]2O[C@H](SC)[C@H](O)[C@@H](O)[C@H]2O)[C@@H](C)O)N(C)C1 [Lincomycin hydrochloride] | 0.904 (active) | 0.956 | 0.956 | 0.994 | 0.0196 (active) | 0.0159 (active) | 0.956 | 0.866 |
| O=C(OCCOCCO)c1ccccc1Nc1cccc(C(F)(F)F)c1 [Etofenamate] | 1.01 | 0.979 | 0.977 | 0.991 | 0.832 | 0.909 | 1 | 0.858 |
| C[C@H](CCC(=O)O)[C@H]1CC[C@H]2[C@@H]3CC[C@@H]4C[C@H](O)CC[C@]4(C)[C@H]3CC[C@]12C [Lithocholic acid] | 1.01 | 1.02 | 1.04 | 1.02 | 1.01 | 1.03 | 1 | 0.995 |
| CCOC(=O)C1=C(C)NC(C)=C(C(=O)OCC)C1c1ccccc1/C=C/C(=O)OC(C)(C)C [Lacidipine] | 1.01 | 1 | 1.02 | 1.02 | 1.07 | 1.06 | 1 | 1 |
| COc1ccc(C2CNC(=O)C2)cc1OC1CCCC1 (stereo not given) [Rolipram] | 0.976 | 0.948 | 0.945 | 0.984 | 1.01 | 1.02 | 1.01 | 0.98 |
| Nc1ccc(S(=O)(=O)NC(=O)c2ccccc2)cc1 [Sulfabenzamide] | 1.02 | 1.03 | 1.06 | 1.04 | 1.05 | 1.1 | 1 | 1.01 |
| CO[C@H]1/C=C/O[C@@]2(C)Oc3c(C)c(O)c4c(O)c(c(/C=N/N5CCN(C)CC5)c(O)c4c3C2=O)NC(=O)/C(C)=C\C=C\[C@H](C)[C@H](O)[C@@H](C)[C@@H](O)[C@@H](C)[C@H](OC(C)=O)[C@@H]1C [Rifampicin] | 0.23 (active) | 0.118 (active) | 1.01 | 0.0362 (active) | 0.0135 (active) | 0.0147 (active) | 0.523 | 0.254 |
| Cc1nc2ccccn2c(=O)c1CCN1CCC(C(=O)c2ccc(F)cc2)CC1 [Pirenperone] | 1.02 | 1.03 | 1.01 | 1 | 1.03 | 1.04 | 1.01 | 0.986 |
| CN(C)CCC(c1ccc(Cl)cc1)c1ccccn1 (stereo not given) [Chlorpheniramine maleate] | 0.987 | 0.94 | 0.972 | 0.956 | 0.994 | 0.987 | 0.994 | 0.996 |
| C#C[C@]1(O)CC[C@H]2[C@@H]3CCc4cc(O)ccc4[C@H]3CC[C@@]21C [Ethinylestradiol] | 0.985 | 1.02 | 0.996 | 1.03 | 0.913 | 0.913 | 0.998 | 0.985 |
| NS(=O)(=O)c1cc2c(cc1Cl)NC(C(Cl)Cl)NS2(=O)=O (stereo not given) [Trichlormethiazide] | 0.974 | 1.04 | 0.957 | 0.986 | 0.974 | 0.982 | 1.01 | 0.999 |
| C#C[C@]1(O)CC[C@H]2[C@@H]3CCC4=CC(=O)CC[C@@H]4[C@H]3CC[C@@]21CC [(D-) Norgestrel] | 0.98 | 0.938 | 0.961 | 0.979 | 0.989 | 0.974 | 0.998 | 1 |
| NS(=O)(=O)c1cc2c(cc1Cl)NCNS2(=O)=O [Hydrochlorothiazide] | 1.02 | 0.994 | 1.05 | 1.01 | 0.981 | 0.997 | 0.996 | 1.02 |
| Cc1ccc(Cl)c(Nc2ccccc2C(=O)O)c1Cl [Meclofenamic acid sodium salt monohydrate] | 1 | 0.954 | 0.891 | 0.981 | 0.859 | 0.903 | 1.01 | 1.01 |
| CC(=O)N[C@@H](CC(C)C)C(=O)O [N-Acetyl-L-leucine] | 1.04 | 1.01 | 1.03 | 1 | 0.99 | 0.997 | 0.999 | 0.996 |
| C[C@]12C=CC(=O)C=C1CC[C@@H]1[C@@H]2[C@@H](O)C[C@@]2(C)[C@H]1CC[C@]2(O)C(=O)CO [Prednisolone] | 0.982 | 0.96 | 0.971 | 0.994 | 0.976 | 0.995 | 0.995 | 0.998 |
| Fc1ccc([C@@H]2CCNC[C@H]2COc2ccc3c(c2)OCO3)cc1 [Paroxetine hydrochloride] | 0.995 | 1 | 0.94 | 0.991 | 0.997 | 1.02 | 0.998 | 0.982 |
| C[C@@H]1CCC[C@H](C)N1NC(=O)c1ccc(Cl)c(S(N)(=O)=O)c1 [Clopamide] | 0.976 | 0.97 | 0.982 | 0.992 | 1 | 0.981 | 1.01 | 0.988 |
| CC(=O)Nc1ccc(O)cc1 [Acetaminophen] | 0.992 | 0.99 | 0.997 | 0.996 | 1.02 | 1.01 | 1 | 0.998 |
| OC(c1cc(C(F)(F)F)nc2c(C(F)(F)F)cccc12)C1CCCCN1 (stereo not given) [Mefloquine hydrochloride] | 0.997 | 0.975 | 1 | 0.99 | 0.719 | 0.777 | 0.998 | 0.948 |
| Nc1ncnc2c1ncn2C1OC(COP(=O)(O)O)C(O)C1O (stereo not given) [Adenosine 5'-monophosphate monohydrate] | 0.999 | 0.986 | 0.981 | 1 | 0.977 | 0.984 | 0.992 | 0.995 |
| CC(C)(C)NC[C@H](O)COc1ccccc1C1CCCC1 [Penbutolol sulfate] | 1.01 | 1.02 | 1 | 1.02 | 0.994 | 1.01 | 1 | 0.947 |
| NNCCc1ccccc1 [Phenelzine sulfate] | 1.03 | 1.05 | 1.03 | 1.02 | 1.1 | 1.16 | 0.994 | 0.955 |
